The results in this text go back to PubChem BioAssay (NCI).

The nature of experiment [1]: NCI Yeast Anticancer Drug Screen. Data for the rad50 strain (AID 155).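 Also: 0% = growth of vehicle-only cultures of the same strain.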 The settings on record: S. cerevisiae rad50 strain growth inhibition, active compounds read high. Put shortly:
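A DNA repair-deficient yeast mutant serves as the test organism; compound-induced growth inhibition is calculated against vehicle-treated cells.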

The nature of experiment [2]: NCI Yeast Anticancer Drug Screen. Data for the mec2-1 strain (AID 157). The settings on record: S. cerevisiae mec2-1 strain, active compounds read high. Put shortly: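 Vehicle-treated cultures served as reference for growth inhibition of compound-exposed mec2-1 yeast.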
Experiment [3] in a line: NCI Yeast Anticancer Drug Screen. Data for the sgs1 mgt1 strain (AID 161).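 Also: 0% = growth of cultures given vehicle only.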 The following applies: S. cerevisiae sgs1 mgt1 strain, active compounds read high. The essentials: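 Test agents were incubated with a DNA-repair-mutant yeast strain. Growth was then read and compared against vehicle-treated controls.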
The nature of experiment [4]: NCI Yeast Anticancer Drug Screen. Data for the cln2 rad14 strain (AID 165).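 Also: 0% = growth equal to vehicle treated cultures.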 The following applies: S. cerevisiae cln2 rad14 strain, active compounds read high. The essentials:
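Each compound was tested on cln2 rad14 yeast. Inhibition of growth was calculated against vehicle-exposed controls.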

The nature of experiment [5]: NCI Yeast Anticancer Drug Screen. Data for the bub3 strain (AID 167). The following applies: S. cerevisiae bub3 mutant strain, active compounds read high. The essentials:
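Inhibition values come from growth of compound-treated mutant yeast normalised to vehicle-treated controls.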

Experiment [6] can be described thus: NCI Yeast Anticancer Drug Screen. Data for the mlh1 rad18 strain (AID 175). The following applies: S. cerevisiae mlh1 rad18 strain growth inhibition, active compounds read high. The essentials: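 Vehicle-treated cultures served as the reference for growth inhibition in a yeast strain carrying DNA damage repair alterations exposed to each compound.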
Where [7] appears, read: at 5.0 µM (retest, dose inferred, filed as 0.5).
Where [8] appears, read: at 50.0 µM (retest, dose inferred, filed as 5.0).

The structures appear in SMILES notation. About 79,000 compounds went through this panel and 15% of them were active in at least one assay; those are over-represented in the sample as a whole. A number with no mark means an inactive call. Activity calls are given as the source filed them. Rule as the data show it: active = growth inhibition above about 70%; inactive = the rest.

For the compound `CS(=O)(=O)c1snc(N)c1C#N`, the growth inhibition was 11% in experiment [1] (setting [7]); 73% (active) in experiment [1] (setting [8]); 40.9% in experiment [1] (at 50.0 µM); 23% in experiment [2] (setting [7]); 85% (active) in experiment [2] (setting [8]); 47.5% in experiment [2] (at 50.0 µM). Moreover, the growth inhibition in experiment [3] (setting [7]) was 17%; in experiment [3] (setting [8]) it was 80% (active); in experiment [3] (at 50.0 µM), 50.6%; in experiment [4] (setting [7]), 6%; in experiment [4] (setting [8]), 61%; in experiment [4] (at 50.0 µM) it was -10.1%. Further, the growth inhibition was 29% in experiment [5] (setting [7]); 89% (active) in experiment [5] (setting [8]); -9.75% in experiment [5] (at 50.0 µM); 18% in experiment [6] (setting [7]); 85% (active) in experiment [6] (setting [8]); 68.4% in experiment [6] (at 50.0 µM).

Consider `CN(C)c1ccc(C(=C2C=CC(=[N+](C)C)C=C2)c2ccc(N(C)C)cc2)cc1` (tested in a mixture with another compound), for which the growth inhibition was 98% (active) in experiment [1] (setting [7]); 90% (active) in experiment [1] (setting [8]); 87.5% (active) in experiment [1] (at 50.0 µM); 99% (active) in experiment [2] (setting [7]); 93% (active) in experiment [2] (setting [8]); 88% (active) in experiment [2] (at 50.0 µM). Besides, the growth inhibition in experiment [3] (setting [7]) was 98% (active); in experiment [3] (setting [8]) it was 95% (active); in experiment [3] (at 50.0 µM), 89.7% (active); in experiment [4] (setting [7]), 99% (active); in experiment [4] (setting [8]), 95% (active); in experiment [4] (at 50.0 µM), 87.7% (active). The growth inhibition is 98% (active) in experiment [5] (setting [7]); 93% (active) in experiment [5] (setting [8]); 88.5% (active) in experiment [5] (at 50.0 µM); 98% (active) in experiment [6] (setting [7]); 91% (active) in experiment [6] (setting [8]); 86.5% (active) in experiment [6] (at 50.0 µM).

On to `CCCCCCCCCCCC(=O)N1CCCC1`, for which the growth inhibition in experiment [1] (setting [7]) was -1%; in experiment [1] (setting [8]), 99% (active); in experiment [1] (at 50.0 µM), 99.4% (active); in experiment [2] (setting [7]), -10%; in experiment [2] (setting [8]), 100% (active); in experiment [2] (at 50.0 µM), 99.5% (active). The growth inhibition in experiment [3] (setting [7]) is 3%; in experiment [3] (setting [8]) it was 40%; in experiment [3] (at 50.0 µM), 96.8% (active); in experiment [4] (setting [7]), -3%; in experiment [4] (setting [8]), 99% (active); in experiment [4] (at 50.0 µM), 99.2% (active). For the same compound, the growth inhibition in experiment [5] (setting [7]) was -3%; in experiment [5] (setting [8]), 99% (active); in experiment [5] (at 50.0 µM), 99.5% (active); in experiment [6] (setting [7]), 7%; in experiment [6] (setting [8]) it was 99% (active); in experiment [6] (at 50.0 µM), 99.5% (active).

As to `CC(=O)N(C1=C(Cl)C(=O)c2ccccc2C1=O)c1ccc(Cl)cc1`, the growth inhibition is 98% (active) in experiment [1] (setting [7]); 99% (active) in experiment [1] (setting [8]); 97.8% (active) in experiment [1] (at 50.0 µM); 99% (active) in experiment [2] (setting [7]); 99% (active) in experiment [2] (setting [8]); 95.3% (active) in experiment [2] (at 50.0 µM). In addition, the growth inhibition in experiment [3] (setting [7]) was 100% (active); in experiment [3] (setting [8]), 99% (active); in experiment [3] (at 50.0 µM), 99.2% (active); in experiment [4] (setting [7]) it was 95% (active); in experiment [4] (setting [8]) it was 99% (active); in experiment [4] (at 50.0 µM), 78% (active). In addition, the growth inhibition in experiment [5] (setting [7]) is 97% (active); in experiment [5] (setting [8]), 99% (active); in experiment [5] (at 50.0 µM) it was 79.8% (active); in experiment [6] (setting [7]) it was 99% (active); in experiment [6] (setting [8]), 99% (active); in experiment [6] (at 50.0 µM), 96.7% (active).

Turning to `C=C(CCC(C)C1CCC2(C)C3=C(CC(O)C12C)C1(C)CCC(O)C(C)(C)C1CC3)C(C)C(=O)O` (stereo not given), the growth inhibition is 11% in experiment [1] (setting [7]); 88% (active) in experiment [1] (setting [8]); 84.1% (active) in experiment [1] (at 50.0 µM); 15% in experiment [2] (setting [7]); 91% (active) in experiment [2] (setting [8]); 83% (active) in experiment [2] (at 50.0 µM). The growth inhibition was 20% in experiment [3] (setting [7]); 90% (active) in experiment [3] (setting [8]); 84.8% (active) in experiment [3] (at 50.0 µM); 40% in experiment [4] (setting [7]); 96% (active) in experiment [4] (setting [8]); 87.3% (active) in experiment [4] (at 50.0 µM). The growth inhibition in experiment [5] (setting [7]) was 29%; in experiment [5] (setting [8]), 94% (active); in experiment [5] (at 50.0 µM), 80.9% (active); in experiment [6] (setting [7]), 30%; in experiment [6] (setting [8]) it was 95% (active); in experiment [6] (at 50.0 µM), 82.7% (active).

`CC(=O)N1c2ccccc2C2=NN=C(N(C)C)SC21` (stereo not given): the growth inhibition was 6% in experiment [1] (setting [7]); 98% (active) in experiment [1] (setting [8]); 85.3% (active) in experiment [1] (at 50.0 µM); -15% in experiment [2] (setting [7]); 98% (active) in experiment [2] (setting [8]); 90% (active) in experiment [2] (at 50.0 µM). Moreover, the growth inhibition is 0% in experiment [3] (setting [7]); 98% (active) in experiment [3] (setting [8]); 83.8% (active) in experiment [3] (at 50.0 µM); -20% in experiment [4] (setting [7]); 97% (active) in experiment [4] (setting [8]); 83.8% (active) in experiment [4] (at 50.0 µM). Also, the growth inhibition was -14% in experiment [5] (setting [7]); 99% (active) in experiment [5] (setting [8]); 87.3% (active) in experiment [5] (at 50.0 µM); 1% in experiment [6] (setting [7]); 97% (active) in experiment [6] (setting [8]); 80.5% (active) in experiment [6] (at 50.0 µM).

`CCCCCC=C(c1cc(Br)cc(C(=O)O)c1O)c1cc(Br)cc(C(=O)O)c1O`: the growth inhibition in experiment [1] (setting [7]) was 2%; in experiment [1] (setting [8]) it was 91% (active); in experiment [1] (at 50.0 µM), 89.2% (active); in experiment [2] (setting [7]), 0%; in experiment [2] (setting [8]), 95% (active); in experiment [2] (at 50.0 µM), 85.8% (active). The growth inhibition in experiment [3] (setting [7]) is 0%; in experiment [3] (setting [8]), 95% (active); in experiment [3] (at 50.0 µM), 82.8% (active); in experiment [4] (setting [7]), 2%; in experiment [4] (setting [8]), 94% (active); in experiment [4] (at 50.0 µM), 67.1%. Besides, the growth inhibition is 0% in experiment [5] (setting [7]); 94% (active) in experiment [5] (setting [8]); 69% in experiment [5] (at 50.0 µM); 4% in experiment [6] (setting [7]); 94% (active) in experiment [6] (setting [8]); 88.9% (active) in experiment [6] (at 50.0 µM).

In the case of `Cn1c2c(c3ccccc31)CCN1C[C@@H]3CCCC[C@H]3C[C@@H]21`, the growth inhibition was 0% in experiment [1] (setting [7]); 55% in experiment [1] (setting [8]); 65% in experiment [1] (at 50.0 µM); 0% in experiment [2] (setting [7]); 2% in experiment [2] (setting [8]); 8.8% in experiment [2] (at 50.0 µM). For the same compound, the growth inhibition in experiment [3] (setting [7]) was -2%; in experiment [3] (setting [8]), -1%; in experiment [3] (at 50.0 µM), 74.4% (active); in experiment [4] (setting [7]), 6%; in experiment [4] (setting [8]), -6%; in experiment [4] (at 50.0 µM) it was -58.1%. The growth inhibition in experiment [5] (setting [7]) is 2%; in experiment [5] (setting [8]) it was 0%; in experiment [5] (at 50.0 µM), 62.5%; in experiment [6] (setting [7]), 0%; in experiment [6] (setting [8]), 25%; in experiment [6] (at 50.0 µM) it was 30.1%.

With `CN(C)CCCNc1ccc2c(=O)n(CCN(C)C)c(=O)n3c4ccccc4c(=O)c1c23`, the growth inhibition in experiment [1] (setting [7]) is 42%; in experiment [1] (setting [8]) it was 69%; in experiment [1] (at 50.0 µM) it was 71.7% (active); in experiment [2] (setting [7]), 29%; in experiment [2] (setting [8]), 33%; in experiment [2] (at 50.0 µM) it was 55%. In addition, the growth inhibition in experiment [3] (setting [7]) is 28%; in experiment [3] (setting [8]), 18%; in experiment [3] (at 50.0 µM), 26.2%; in experiment [4] (setting [7]), 40%; in experiment [4] (setting [8]), 24%; in experiment [4] (at 50.0 µM), 58.6%. Besides, the growth inhibition was 61% in experiment [5] (setting [7]); 37% in experiment [5] (setting [8]); 40.9% in experiment [5] (at 50.0 µM); 55% in experiment [6] (setting [7]); 61% in experiment [6] (setting [8]); 25.4% in experiment [6] (at 50.0 µM).

As for `CC#Cc1cc2c(cc1O)CC[C@@H]1[C@@H]2CC[C@]2(C)[C@@H](O)CC[C@@H]12`, the growth inhibition in experiment [1] (setting [7]) is 39%; in experiment [1] (setting [8]), 99% (active); in experiment [1] (at 50.0 µM), 84.7% (active); in experiment [2] (setting [7]) it was 22%; in experiment [2] (setting [8]) it was 100% (active); in experiment [2] (at 50.0 µM), 90.3% (active). Further, the growth inhibition was 24% in experiment [3] (setting [7]); 99% (active) in experiment [3] (setting [8]); 88.5% (active) in experiment [3] (at 50.0 µM); 20% in experiment [4] (setting [7]); 99% (active) in experiment [4] (setting [8]); 72.4% (active) in experiment [4] (at 50.0 µM). Further, the growth inhibition is 26% in experiment [5] (setting [7]); 99% (active) in experiment [5] (setting [8]); 87.7% (active) in experiment [5] (at 50.0 µM); 29% in experiment [6] (setting [7]); 99% (active) in experiment [6] (setting [8]); 93.3% (active) in experiment [6] (at 50.0 µM).
